# Assay outcomes from PubChem BioAssay.
# D2 antag: HTS Assay for Allosteric Antagonists of the Human D2 Dopamine Receptor: Primary Screen for Antagonists | HEK293 TREx D2 cells, calcium flux, dopamine EC80 | D(2) dopamine receptor (Homo sapiens), P14416 | AID 485344, 2010 | inhibition, % at 10 µM | 340,000 tested, 2% active; in the data active means inhibition above about 30%; inactive means below that, where a call was filed
# Target sequence (P14416 whole entry, looked up): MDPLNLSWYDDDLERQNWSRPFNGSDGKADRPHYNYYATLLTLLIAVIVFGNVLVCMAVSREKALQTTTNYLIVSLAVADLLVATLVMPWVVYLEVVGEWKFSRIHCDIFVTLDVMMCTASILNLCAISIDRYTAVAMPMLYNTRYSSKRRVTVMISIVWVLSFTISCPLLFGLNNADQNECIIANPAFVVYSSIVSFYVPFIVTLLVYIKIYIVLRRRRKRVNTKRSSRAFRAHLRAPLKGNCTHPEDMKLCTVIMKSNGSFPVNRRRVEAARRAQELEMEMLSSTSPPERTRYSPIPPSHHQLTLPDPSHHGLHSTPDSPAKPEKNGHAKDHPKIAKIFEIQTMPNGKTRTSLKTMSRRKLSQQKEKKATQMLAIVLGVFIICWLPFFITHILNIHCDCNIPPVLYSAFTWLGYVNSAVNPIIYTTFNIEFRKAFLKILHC
#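 Read-out: kinetic calcium fluorescence (1 cycle/s) in inducible HEK293 T-REx D2 cells after an EC80 dopamine addition that followed 180 s compound preincubation. Loss of the dopamine response indicates antagonism.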
# D2 ag-1: HTS Assay for Allosteric Agonists of the Human D2 Dopamine Receptor: Primary Screen for Agonists | D(2) dopamine receptor (Homo sapiens), P14416 | HEK293 T-REx D2 cells, calcium flux agonist mode | activation, % at 2 µM | 340,000 tested, 0.53% active;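 active means activation over 3 SD above normal in the single-dose calcium agonist read, cut at about 30% in these data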
#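 HEK293 Trex D2 cells, tetracycline-induced, o/n 30 C 5% CO2; no-wash Ca dye, RT 30–90 min; 10-cycle baseline, 23 nl cpd added, kinetic Ca read 180 s; agonist hits = positive Ca response.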
# LDHA block: qHTS assay for inhibitors of human lactate dehydrogenase; purified LDHA, NADH/diaphorase-resazurin fluorescence; stronger effect = lower value; L-lactate dehydrogenase A chain (Homo sapiens), P00338; AID 1347041, 2019; activity change, % (values are at about 110 or 230 µM); 480,000 tested, 0.15% active; in the data active means activity change below about -30%; inconclusive means mostly about -25% to -30%
#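 Human LDH5 at 2 nM final in Tris HCl pH 7.4 with 0.06 mM NADH and 0.2 mM pyruvate, reacted 5 minutes at room temperature. Remaining NADH coupled via diaphorase/resazurin; resorufin fluorescence read at 0 and 20 minutes, normalized to enzyme-free and DMSO wells.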
# D2 PAM-1: Beta-Arrestin HTS for Positive Allosteric Modulators of the Human D2 Dopamine Receptor: Potentiators. potentiation, % (no concentration beside the values). AID 624464, 2012. DiscoveRx D2 beta-arrestin cells, luminescence, 90 min; 100% = 57 uM dopamine signal. 360,000 tested, 0.23% active; in the data active means potentiation above about 50%; inconclusive means mostly about 30% to 49%
#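 D2 cells co-treated with compound plus 50 nM dopamine (EC20) for 90 min at 37 deg C to detect potentiation. Beta-arrestin recruitment was read as enzyme-fragment luminescence after 1 h at ambient temperature. Full response was set by 57 uM dopamine.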
# D2 ag-2: Beta-Arrestin HTS for Positive Allosteric Modulators of the Human D2 Dopamine Receptor: Agonists. DiscoveRx PathHunter D2 beta-arrestin, luminescence, 90 min; 100% = 57 uM dopamine signal. activation, % (no concentration beside the values). 360,000 tested, 0.084% active. AID 624465, 2012; in the data active means activation above about 40%; inconclusive means between about 15% and that limit
#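 Agonist mode: compounds alone added to overnight-plated D2 PathHunter cells for 90 min at 37 C, with 57 uM final dopamine (EC100) defining full response. Beta-arrestin recruitment detected by chemiluminescent reagent, read after 1 h at ambient temperature.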
# D2 PAM-2: HTS Assay for Positive Allosteric Modulators of the Human D2 Dopamine Receptor: Primary Screen for Potentiators | D(2) dopamine receptor (Homo sapiens), P14416 | potentiation, % at 10 µM | HEK293 T-REx D2, calcium flux, EC20 dopamine potentiation | AID 485347, 2010 | 340,000 tested, 0.34% active;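 active means potentiation over 3 SD above the plate norm, cut at about 30% in these data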
#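 Calcium flux readout, no-wash dye, 1 read/s. Inducible HEK293 Trex D2 line, overnight 30 C. Compound alone 180 s (agonist flags), then EC20 dopamine, another 180 s to score potentiation.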
# Hits are given with their value; 0 = inactive; ? = inconclusive; - = no result given; ! = not active in a repeat. The list is not random: actives were taken first. Their share in the collection is about 2.1%.
SMILES,D2 antag,D2 ag-1,LDHA block,D2 PAM-1,D2 ag-2,D2 PAM-2
COc1ccccc1NC(=O)Nc1cc(F)ccc1F,32,0,0,0,0,0
Cc1cccc(S(=O)(=O)N2CCN(c3ccc(N4CCCCC4)nn3)CC2)c1,-,-,0,-,-,-
Oc1cccc(C2c3[nH]c4ccccc4c3CCN2Cc2ccoc2)c1 (stereo not given),0,0,-121,0,0,0
c1ccc(-c2ccccc2OCCCN2CCCCC2)cc1,43,0,0,0,0,0
CC(C)(C)c1nnc(Nc2cccc(Cl)c2)[nH]c1=O,-,-,0,-,-,-
O=C(O)c1ccc(NC(=O)c2ccc3c(c2)C(=O)N(c2ccccc2)C3=O)cc1,0,0,0,0,0,0
CN1CCN(C2=C(NS(=O)(=O)c3cccs3)C(=O)c3ccccc3C2=O)CC1,0,0,0,0,0,0
CCN(CC)C(=O)N1CCN(C)CC1,32.5,0,0,0,0,0
CCOC1(OCC)C(c2ccc(N)cc2)C(C#N)(C#N)C1(OCC)OCC (stereo not given),0,0,0,0,0,0
COC(=O)CN(c1ccc(F)cc1)S(=O)(=O)c1ccccc1,47,0,0,0,0,-
COc1ccc(Cl)cc1C(=O)NNC(=S)NC(=O)c1ccc(F)c(F)c1,40,0,0,0,0,0
COc1cc(C(=O)Nc2nc(C)c(Cc3ccc4c(c3)OCO4)s2)cc(OC)c1OC,40,0,0,0,0,0
C/C(=N\O)c1c(O)cc(-c2ccccc2)n(-c2ccccc2)c1=O,0,31,0,0,0,0
O=C(CN1CCC(O)(c2ccccc2F)CC1)NCCc1c[nH]c2ccccc12,86,0,0,0,0,0
Fc1cccc(NC(=S)NCc2cccs2)c1,-,-,0,-,-,-
Cc1ncc([N+](=O)[O-])n1Cc1ccccc1F,31.5,0,0,0,0,0
CC(C)(C)c1ccc(-c2oc(NC(=O)CCl)c(C#N)c2-c2ccc(C(C)(C)C)cc2)cc1,-,-,0,-,-,-
COc1ccc(NS(=O)(=O)c2cc3c(cc2C)NC(=O)CO3)c(OC)c1,0,38!,0,0,0,0
O=C1CCC(C(=O)N2CCN(c3ccc(F)cc3)CC2)CN1CC1CCCCC1 (stereo not given),0,0,0,0,0,0
CCCSc1nnc2n(C)c(=O)c3c4c(sc3n12)CCC4,40.1,0,0,0,0,0
Cc1cc(C)cc(NC(=O)CSCc2cc(=O)n3oc(C)cc3n2)c1,-,-,0,-,-,-
COc1ccc(NC(=O)c2cc3cc(C)ccc3n2C)c(OC)c1,34,0,0,0,0,0
COc1ccc(-c2ocnc2C(=O)NCc2cc(OC)ccc2OC)cc1,-,-,0,-,-,-
Cc1cccc(OCCCCCN2CCOCC2)c1,0,0,0,0,0,0
CCc1ccccc1N(C(=O)c1snc(C(N)=O)c1N)C(C(=O)NCC1CCCO1)c1ccc(C)o1 (stereo not given),33,0,0,0,0,0
O=C(/C(=C/c1ccsc1)C(=O)C(F)(F)F)c1ccccc1,-,-,0,-,-,-
N/C(=N\OC(=O)c1cccc(Cl)c1)c1ccncc1,0,0,0,0,?,0
c1ccc(COc2cccc(CN3CCN(c4ccccn4)CC3)c2)cc1,0,0,0,?,48,0
CCc1ccc(OCc2n[nH]c(=S)n2C(C)CCCC(C)C)cc1 (stereo not given),48,0,0,0,0,0
